# According to PubChem BioAssay AID1861 (The Scripps Research Institute Molecular Screening Center, 2009):
# “And” between values parts separate entries of the source, which are not always exact repeats. Equal values may be shown once. Screen size: about 290,000 compounds; about 3,100 (1.1%) were called active. No stated cut-off is given here; in the data, active means inhibition above about 16% (passing the limit was not always enough); inactive means the rest. The entries come from a sample that favours actives as a whole. The source holds several records for some structures; these can differ, active in one and inactive in another. Where a SMILES comes first, the peptide text is derived from it. [ ]: non-standard residue; d: D form. The star is where a group is joined. ξ: configuration not given here. Cbz = O=C(OCc1ccccc1)*; ξL = CC(C)CC(N)C(=O)O; ξP = O=C(O)C1CCCN1
# Molecular target: Neuropeptides B/W receptor type 1 (Homo sapiens) (UniProt P48145)
# Experiment: blockers of human neuropeptide B/W receptor 1 – cell-based, fluorescence, single concentration, primary screen (AID 1861);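 further: cells stimulated with the agonist NPW; 0% = agonist with vehicle and 100% = vehicle without agonist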
# Details: GPR7-expressing cells, fluorescence antagonist assay; at 4.4 µM; stronger effect = higher value
# Neuropeptides B/W receptor type 1 (Homo sapiens), sequence (P48145 whole entry, looked up): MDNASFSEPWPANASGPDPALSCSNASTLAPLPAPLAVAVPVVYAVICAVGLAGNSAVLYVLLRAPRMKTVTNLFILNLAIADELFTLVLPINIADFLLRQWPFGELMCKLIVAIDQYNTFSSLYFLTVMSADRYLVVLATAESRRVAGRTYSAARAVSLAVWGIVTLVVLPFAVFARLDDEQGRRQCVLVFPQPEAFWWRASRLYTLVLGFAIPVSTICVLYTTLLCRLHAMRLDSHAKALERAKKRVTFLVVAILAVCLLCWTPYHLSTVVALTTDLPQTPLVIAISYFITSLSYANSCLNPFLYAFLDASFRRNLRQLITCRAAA
row,Structure (SMILES),inhibition
1,CCSc1nsc(NC(=O)Nc2cccc(C(C)=O)c2)n1,37.1% (active)
2,O=C(COc1ccc(Cl)cc1)N1CCN(c2cccc(C(F)(F)F)c2)CC1,-8.3% (inactive)
3,CC(C)CC(NC(=O)C1CCCN1C(=O)[C@@H](C)NC(=O)OCc1ccccc1)C(=O)NCC(N)=O (stereo partly drawn) (Cbz-[dA][ξP][ξL]G-NH2),2.31% (inactive)
4,O=S(=O)(c1ccc(OCC(O)CN2CCN(c3ccccc3Cl)CC2)cc1)N1CCOCC1 (stereo not drawn),26% (active)
5,OC(COc1ccc2ccccc2c1)CN1CCOCC1 (stereo not drawn),-2.78% (inactive)
6,CS(=O)(=O)N(Cc1nc2sc3c(c2c(=O)[nH]1)CCCC3)C1CCCCC1,1.34% (inactive)
7,CCOc1cc(/C=C/c2nc3ccccc3c(=O)[nH]2)cc(Br)c1OC,19% (inactive)
8,O=C(c1ccc(Cl)cc1)c1cnc(Nc2ccccc2)s1,7.11% (inactive)
9,Cc1ccc(CS(=O)(=O)c2ncc(Cl)c(C(=O)Nc3nnc(C)s3)n2)cc1,-20.2% (inactive)
10,CN(C)CCCN(C(=O)c1ccc(S(=O)(=O)N2CCCc3ccccc32)cc1)c1nc2ccc(F)cc2s1,41.8% (active)
11,CN(CC(=O)NCCc1ccccn1)S(=O)(=O)c1ccc(Cl)cc1,-4.58% (inactive)
12,COC(=O)c1ccc(NC(=O)c2ccccc2NS(=O)(=O)c2ccccc2)cc1,17.3% (inactive)
13,CC(Sc1nnc(COc2ccccc2)n1-c1ccccc1)C(=O)O (stereo not drawn),11% (inactive)
14,CCOC(=O)N1CCC(N2Cc3cccc(C(=O)Nc4c(C)cccc4CC)c3C2=O)CC1,8.95% (inactive)
15,COc1ccc(C2CC(c3ccc(C)cc3)Nc3ncnn32)cc1 (stereo not drawn),3.36% (inactive)
16,CCNc1c(NS(=O)(=O)c2ccc(C3CCCCC3)cc2)c(=O)oc2ccccc12,12.2% (inactive)
17,Cc1ccc(S(=O)(=O)n2cnc3ccccc32)c(C)c1,35.5% (active)
18,CCc1ccc(N(C(=O)c2csnn2)C(C(=O)NC2CCCCC2)c2cccnc2)cc1 (stereo not drawn),16.5% (inactive)
19,COc1ccccc1N1CCN(C(=O)c2ccc(NC3=NC4CS(=O)(=O)CC4S3)cc2)CC1 (stereo not drawn),-7.21% (inactive)
20,CNS(=O)(=O)c1cccc(C(=O)NCC2CCCCC2)c1,5.35% (inactive)
21,Clc1ccc(-c2cc(-c3ccccn3)on2)c(Cl)c1,-1.76% (inactive)
22,COc1ccc(OCc2nnc3n2N=C(c2ccccc2)C(CC(=O)O)S3)cc1 (stereo not drawn),-5.82% (inactive)
23,O=C(CCSc1ccccc1)N1CCN(c2ccccc2F)CC1,1.08% (inactive)
24,CC1CCCN(CCCNC(=O)CN2C(=O)COc3ccc(S(=O)(=O)N4CCOCC4)cc32)C1 (stereo not drawn),-10.9% (inactive)

row,Structure (SMILES),inhibition
1,Cc1ccccc1CSCCNC(=O)c1ccc(N(C)S(=O)(=O)c2ccccc2)cc1,1.47% (inactive)
2,COCCCNC(=S)N1CCN(c2nc(-c3cccc(OC)c3)cs2)CC1,42.1% (active)
3,CCOc1ccc(S(=O)(=O)Nc2ccc(OC)nc2)cc1,6.88% (inactive)
4,Cc1nn(CC(=O)NCC2CCCO2)c(=O)c2cc3ccccc3n12 (stereo not drawn),2.04% (inactive)
5,CCOc1ccc2nc(N(CCN(C)C)C(=O)c3ccc4ccccc4c3)sc2c1,3% (inactive)
6,COc1ccc(N2C(=O)c3ccccc3NC2c2ccc(OC)c(CN3CCOCC3)c2)cc1 (stereo not drawn),-11.4% (inactive)
7,Cc1nc(C)c(C(=O)Nc2cccc(C)c2C)o1,1.66% (inactive)
8,O=C(COc1ccc(S(=O)(=O)Nc2cccc(C(F)(F)F)c2)cc1)N1CCOCC1,26.6% (active)
9,O=C(c1cc2ccccc2o1)N1CCN(Cc2ccccc2)CC1,-6.86% (inactive)
10,Cc1ccc(NC(=S)N(Cc2ccco2)C(C)c2cccs2)cc1 (stereo not drawn),-21.7% (inactive)
11,O=C(Nc1ccccc1C(=O)O)c1ccc(N2C(=O)C3CC=CCC3C2=O)cc1 (stereo not drawn),-9.35% (inactive)
12,CCOCCCNC(=O)c1ccc(CS(=O)(=O)c2cccc(C(F)(F)F)c2)o1,6.51% (inactive)
13,COc1ccc(C(=O)NC2CC2)cc1OC1CCN(Cc2cnn(C)c2)CC1,0.96% (inactive)
14,C/C(=N\NC(=O)c1cc2c(s1)CCC(C)C2)c1cccnc1 (stereo not drawn),-6.07% (inactive)
15,O=C(CCc1ccccc1)Nc1ccc(NC(=O)C2CC2)nc1,34% (active)
16,COC(=O)c1ccc(C(=O)NC2CC(C)(C)Cc3c2cnn3-c2ccc(F)cc2)nc1 (stereo not drawn),18.2% (inactive)
17,COc1ccc(/C=C(\C#N)c2c[nH]c3ccccc23)cc1,17.2% (inactive)
18,CCN1CCN(c2c(Cl)cccc2NC(=O)c2ccc(Br)o2)CC1,23.7% (active)
19,CCC1CCCCN1C(=S)Nc1ccc(S(=O)(=O)Nc2ncccn2)cc1 (stereo not drawn),-0.2% (inactive)
20,CCOC(=O)c1sc(NC(=O)CSc2nnc(-c3ccco3)o2)c(C(=O)OCC)c1C,-9.68% (inactive)
21,NNC(=O)CSc1nnc(-c2ccccc2)n1-c1ccccc1,25.5% (inactive)
22,O=C(NCc1nnc(SCC(=O)N2CCCCCC2)o1)c1ccc(F)cc1,-18.2% (inactive)
23,CCCCCCCCn1c2c(c(=N)c3c1CCC3)CCCC2,57.5% (active)
24,C=CCn1c(CNC(=O)c2ccco2)nnc1SCC(=O)c1ccc(OC)cc1,-0.25% (inactive)

row,Structure (SMILES),inhibition
1,COc1ccc(C2C=C(c3ccc(Br)cc3)Nc3nc(NS(C)(=O)=O)nn32)cc1 (stereo not drawn),15% (inactive)
2,CCOC(=O)C1=C(C)NC(C)=C(C(=O)OCC)C1c1ccccn1,18.9% (active)
3,CCN(CC)c1ccc(C2C3CCCCC3(O)CCN2CC(=O)Nc2ccccc2)cc1 (stereo not drawn),0.06% (inactive)
4,Brc1c(CSc2nncc3ccccc23)nc2ccccn12,-2.42% (inactive)
5,Cc1ccccc1C(=O)OC1OC(=O)C(Cl)=C1Nc1ccccc1 (stereo not drawn),0.02% (inactive)
6,COC(=O)c1ccccc1NC(=O)CSc1n[nH]c(-c2ccncc2)n1,-2.88% (inactive)
7,COc1cccc(-n2c(SCC(=O)c3c[nH]c4ccccc34)nc3ccccc3c2=O)c1,-11.6% (inactive)
8,O=C(O)c1ccc(OCC2CCCO2)cc1 (stereo not drawn),-9.77% (inactive)
9,Cc1ccc(C(=O)C[n+]2cc(-c3ccccc3)n3c2CCCCC3)cc1,16.2% (inactive) and 28.1% (active)
10,COc1ccc(-n2c(C)cc(C(=O)COC(=O)c3cc(OC)c(OC)cc3NC(=O)c3cccs3)c2C)cc1,27.1% (active)
11,O=C(c1cc(COc2ccc(F)c(F)c2)on1)N1CCOCC1,1.79% (inactive)
12,COc1ccc(S(=O)(=O)Nc2cccnc2)c(Cl)c1Cl,4.69% (inactive)
13,CCc1nc2ccc(C(=O)N3CCN(c4cccc(Cl)c4)CC3)cc2nc1CC,-5.19% (inactive)
14,c1ccc2c(c1)CSc1sccc1C2=C1CCNCC1,24.5% (active)
15,Cc1cc(NC(=O)CSc2nnc(Nc3ccccc3F)s2)no1,-3.75% (inactive)
16,O=C(CN1CCN(C(=S)NC2CCCC2)CC1)Nc1ccc(Oc2ccccc2)cc1,22.4% (active)
17,COc1ccc(OC)c(C(c2nnnn2C(C)(C)C)N2CCc3ccccc3C2)c1 (stereo not drawn),24% (active)
18,O=C(COc1ccc(S(=O)(=O)NCc2ccccc2)cc1)N1CCOCC1,4.86% (inactive)
19,N#CC1=C(SCc2ccccc2)NC(=O)C(C#N)C12CCCC2 (stereo not drawn),-8.17% (inactive)
20,Cc1cc2nc(SCCN3CCOCC3)[nH]c2cc1C,3.59% (inactive)
21,Cc1ccc2nc3n(c(=O)c2c1)CCC3,-5.32% (inactive)
22,CCn1c2ccc(F)cc2c2nnc(SCCN3CCOCC3)nc21,77.2% (active)
23,O=C(COC(=O)c1ccc(F)cc1)Nc1nc2ccc([N+](=O)[O-])cc2s1,-8.84% (inactive)
24,CCc1ccc(N(C(=O)c2csnn2)C(C(=O)NC2CCCCC2)c2ccncc2)cc1 (stereo not drawn),22.7% (active)

row,Structure (SMILES),inhibition
1,CN(C(=O)CCN1C(=O)/C(=C/c2ccccc2F)SC1=S)C1CCS(=O)(=O)C1 (stereo not drawn),-4.44% (inactive)
2,CCCNC(=O)C(=O)Nc1cc2c3c(c1)CCC(=O)N3CCC2,-11.2% (inactive)
3,O=C(COc1ccc([N+](=O)[O-])cc1)Nc1cccc(C(=O)Nc2ccccc2C(=O)O)c1,-9.29% (inactive)
4,O=C1OC(OC(=O)c2ccccc2Br)C(N2CCOCC2)=C1Cl (stereo not drawn),-8.99% (inactive)
5,C/C(=N\NC(=O)c1cccc([N+](=O)[O-])c1)c1cccnc1,-13.8% (inactive)
6,O=C(COC(=O)c1ccccc1SCC(=O)NC1CCCCC1)NC1CCCCC1,4.41% (inactive)
7,COc1cccc(NC(=O)c2ccc(Cn3cc([N+](=O)[O-])cn3)o2)c1,-2.16% (inactive)
8,CS(=O)(=O)Nc1cccc(C2=NN(S(=O)(=O)c3ccccc3)C(c3cccs3)C2)c1 (stereo not drawn),30% (active)
9,CCc1cccc(C)c1NS(=O)(=O)c1c(C)nc2sccn2c1=O,-6.98% (inactive)
10,CCn1c(SCc2ccccc2)nc2cc(OC)c(OC)cc2c1=O,-30.7% (inactive)
11,Cc1cccc(OCC(=O)NC(=S)Nc2ccccc2N2CCOCC2)c1,-14.9% (inactive)
12,O=C(CC1SC(=Nc2ccccc2)N(Cc2ccccn2)C1=O)Nc1cccc(Cl)c1 (stereo not drawn),-4.47% (inactive)
13,COc1ccc2cc(C(=O)NCC3CCCO3)[nH]c2c1 (stereo not drawn),-1.93% (inactive)
14,Cc1ccc(N(CC(=O)Nc2cccc(N(C)S(C)(=O)=O)c2)S(C)(=O)=O)cc1,-0.43% (inactive)
15,COc1ccc2oc(=N)c(C(=O)Nc3ccc(Br)cc3)cc2c1,-2.95% (inactive)
16,N=c1c2c(-c3ccccc3)c(-c3ccccc3)n(Cc3ccccc3)c2ncn1CCCO,27.3% (active)
17,COc1ccc(C2CC(=O)Nc3cc(C)c(C)cc32)c(OC)c1OC (stereo not drawn),-2.76% (inactive)
18,CC1=C(C(=O)OC(C)(C)C)C(c2ccc(Br)cc2)NC(=O)N1CCCC(=O)O (stereo not drawn),-5.35% (inactive)
19,COC(=O)c1ccc(N2CCOCC2)c(NC(=O)c2ccc3c(c2)OCCO3)c1,-10.5% (inactive)
20,CC(=O)c1cccc(NC(=O)c2ccncc2)c1,-7.93% (inactive)
21,Cc1c(CN2CCC(n3nccc3NC(=O)CCc3ccccc3)CC2)cnn1C,0.34% (inactive)
